# Reference: the supplement of paper PMC12282887
# ± gives the standard deviation of the averaged measurements.
# Key:
# Experiment in all cases: promoter activity interaction Z-score (Lux/OD deviation from empty-vector control); higher = stronger promoter induction by the compound
# [1] = test system: E. coli BW25113 acrABp lux reporter
# Outline: (§1)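 Reporter strains of E. coli BW25113 grew at 37°C in 40 µl LB Lennox in 384-well plates. Readings of OD600 and luminescence were taken every 30 min over 12 h, integrated over 0–8 h (wild type) or 1–9 h (deletion strains), and wells below 10% of the median growth value were excluded. Scores are Z-transformed residuals of growth-normalised luminescence from a fit against a control.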
# [2] = test system: E. coli BW25113 micFp lux reporter
# Outline: as §1
# [3] = test system: E. coli BW25113 ompFp lux reporter
# Outline: as §1
# [4] = test system: E. coli BW25113 robp lux reporter
# Outline: as §1
# [5] = test system: E. coli BW25113 soxSp lux reporter
# Outline: as §1
# [6] = test system: E. coli BW25113 tolCp lux reporter
# Outline: as §1
# [7] = 1.8 µg/ml, genetic background: wild type
# [8] = 1.8 µg/ml, genetic background: ΔmarA
# [9] = 1.8 µg/ml, genetic background: Δrob
# [10] = 1.8 µg/ml, genetic background: ΔsoxS
# [11] = 3.7 µg/ml, genetic background: wild type
# [12] = 3.7 µg/ml, genetic background: ΔmarA
# [13] = 3.7 µg/ml, genetic background: Δrob
# [14] = 3.7 µg/ml, genetic background: ΔsoxS
# [15] = 7.3 µg/ml, genetic background: wild type
# [16] = 7.3 µg/ml, genetic background: ΔmarA
# [17] = 7.3 µg/ml, genetic background: Δrob
# [18] = 7.3 µg/ml, genetic background: ΔsoxS
# [19] = 14.7 µg/ml, genetic background: wild type
# [20] = 14.7 µg/ml, genetic background: ΔmarA
# [21] = 14.7 µg/ml, genetic background: ΔsoxS
compound,measurement,setting,value
CC[C@H]1OC(=O)[C@H](C)[C@@H](O[C@H]2C[C@@](C)(OC)[C@@H](O)[C@H](C)O2)[C@H](C)[C@@H](O[C@@H]2O[C@H](C)C[C@H](N(C)C)[C@H]2O)[C@](C)(O)C[C@@H](C)C(=O)[C@H](C)[C@@H](O)[C@]1(C)O [Erythromycin],promoter activity interaction Z-score,[1]; [7],0.453 ± 0.14
same,promoter activity interaction Z-score,[1]; [8],0.681 ± 0.23
same,promoter activity interaction Z-score,[1]; [9],0.159 ± 0.56
same,promoter activity interaction Z-score,[1]; [10],0.201 ± 0.23
same,promoter activity interaction Z-score,[1]; [11],0.762 ± 0.17
same,promoter activity interaction Z-score,[1]; [12],-1.09 ± 0.061
same,promoter activity interaction Z-score,[1]; [13],0.417 ± 0.063
same,promoter activity interaction Z-score,[1]; [14],1.35 ± 1.5
same,promoter activity interaction Z-score,[1]; [15],1.66 ± 0.12
same,promoter activity interaction Z-score,[1]; [16],-0.406 ± 0.24
same,promoter activity interaction Z-score,[1]; [17],1.7 ± 0.48
same,promoter activity interaction Z-score,[1]; [18],2.23 ± 1.1
same,promoter activity interaction Z-score,[1]; [19],7.47 ± 0.26
same,promoter activity interaction Z-score,[2]; [7],0.913 ± 0.45
same,promoter activity interaction Z-score,[2]; [8],-0.122 ± 0.027
same,promoter activity interaction Z-score,[2]; [9],-0.273 ± 0.066
same,promoter activity interaction Z-score,[2]; [10],0.0903 ± 0.17
same,promoter activity interaction Z-score,[2]; [11],0.742 ± 0.35
same,promoter activity interaction Z-score,[2]; [12],-0.1986 ± 0.0018
same,promoter activity interaction Z-score,[2]; [13],-0.176 ± 0.13
same,promoter activity interaction Z-score,[2]; [14],0.695 ± 0.24
same,promoter activity interaction Z-score,[2]; [15],0.748 ± 0.99
same,promoter activity interaction Z-score,[2]; [16],-0.167 ± 0.085
same,promoter activity interaction Z-score,[2]; [17],-0.148 ± 0.073
same,promoter activity interaction Z-score,[2]; [18],-0.224 ± 0.12
same,promoter activity interaction Z-score,[2]; [19],-1.13 ± 0.77
same,promoter activity interaction Z-score,[2]; [20],-0.537 ± 0.026
same,promoter activity interaction Z-score,[2]; [21],-0.792 ± 0.2
same,promoter activity interaction Z-score,[3]; [7],0.573 ± 0.45
same,promoter activity interaction Z-score,[3]; [8],0.458 ± 0.21
same,promoter activity interaction Z-score,[3]; [9],0.2177 ± 0.0014
same,promoter activity interaction Z-score,[3]; [10],0.925 ± 0.37
same,promoter activity interaction Z-score,[3]; [11],0.894 ± 0.58
same,promoter activity interaction Z-score,[3]; [12],0.288 ± 0.31
same,promoter activity interaction Z-score,[3]; [13],1.58 ± 1.1
same,promoter activity interaction Z-score,[3]; [14],2.48 ± 1.1
same,promoter activity interaction Z-score,[3]; [15],1.78 ± 0.84
same,promoter activity interaction Z-score,[3]; [16],1.17 ± 0.52
same,promoter activity interaction Z-score,[3]; [17],1.96 ± 2
same,promoter activity interaction Z-score,[3]; [18],1.97 ± 0.072
same,promoter activity interaction Z-score,[3]; [19],-0.66 ± 0.73
same,promoter activity interaction Z-score,[3]; [21],-1.6
same,promoter activity interaction Z-score,[4]; [7],-0.139 ± 0.59
same,promoter activity interaction Z-score,[4]; [8],-0.666 ± 0.22
same,promoter activity interaction Z-score,[4]; [9],-0.816 ± 0.1
same,promoter activity interaction Z-score,[4]; [10],-0.469 ± 0.72
same,promoter activity interaction Z-score,[4]; [11],-0.638 ± 0.12
same,promoter activity interaction Z-score,[4]; [12],-2.16 ± 0.55
same,promoter activity interaction Z-score,[4]; [13],-1.32 ± 0.2
same,promoter activity interaction Z-score,[4]; [14],-0.16 ± 0.77
same,promoter activity interaction Z-score,[4]; [15],-2.01 ± 0.31
same,promoter activity interaction Z-score,[4]; [16],-2.33 ± 0.13
same,promoter activity interaction Z-score,[4]; [17],-2.18 ± 0.23
same,promoter activity interaction Z-score,[4]; [18],-2.29 ± 0.77
same,promoter activity interaction Z-score,[4]; [19],-2.43 ± 0.2
same,promoter activity interaction Z-score,[4]; [20],-3.56 ± 0.35
same,promoter activity interaction Z-score,[5]; [7],0.111 ± 0.015
same,promoter activity interaction Z-score,[5]; [8],0.214 ± 0.046
same,promoter activity interaction Z-score,[5]; [9],-0.111 ± 0.089
same,promoter activity interaction Z-score,[5]; [10],0.0397 ± 0.3
same,promoter activity interaction Z-score,[5]; [11],-0.0179 ± 0.043
same,promoter activity interaction Z-score,[5]; [12],-0.0482 ± 0.098
same,promoter activity interaction Z-score,[5]; [13],0.228 ± 0.28
same,promoter activity interaction Z-score,[5]; [14],0.647 ± 0.18
same,promoter activity interaction Z-score,[5]; [15],0.0493 ± 0.044
same,promoter activity interaction Z-score,[5]; [16],0.351 ± 0.19
same,promoter activity interaction Z-score,[5]; [17],0.215 ± 0.16
same,promoter activity interaction Z-score,[5]; [18],1.65 ± 0.52
same,promoter activity interaction Z-score,[5]; [19],0.956 ± 0.22
same,promoter activity interaction Z-score,[5]; [20],0.78 ± 0.098
same,promoter activity interaction Z-score,[5]; [21],3.05 ± 2.9
same,promoter activity interaction Z-score,[6]; [7],0.39 ± 0.18
same,promoter activity interaction Z-score,[6]; [8],-0.768 ± 0.45
same,promoter activity interaction Z-score,[6]; [9],-0.66 ± 0.14
same,promoter activity interaction Z-score,[6]; [10],-0.318 ± 0.13
same,promoter activity interaction Z-score,[6]; [11],0.0127 ± 0.24
same,promoter activity interaction Z-score,[6]; [12],-1.38 ± 0.97
same,promoter activity interaction Z-score,[6]; [13],-0.333 ± 1.4
same,promoter activity interaction Z-score,[6]; [14],-0.0456 ± 0.47
same,promoter activity interaction Z-score,[6]; [15],0.177 ± 1.4
same,promoter activity interaction Z-score,[6]; [16],-0.63 ± 0.74
same,promoter activity interaction Z-score,[6]; [17],0.449 ± 2.3
same,promoter activity interaction Z-score,[6]; [18],0.434 ± 0.85
same,promoter activity interaction Z-score,[6]; [19],1.66 ± 1.9
same,promoter activity interaction Z-score,[6]; [20],-1.14 ± 3.2
same,promoter activity interaction Z-score,[6]; [21],0.542 ± 0.66
